Our source for the growth values is PubChem BioAssay (NCI).

What all share (test): NCI-60 one-dose screen, 48 h (100 = growth as untreated, 0 = no growth, -100 = all killed)
For one experiment, the system named is NCI-H226 lung. To be noted: 10 µM unless noted.
The next experiment concerns NCI-H322M lung. Conditions: 10 µM unless noted.
The test system of the next experiment is HOP-62 NSCLC. To be noted: 10 µM unless noted.
The test system of another experiment is K-562 leukemia. Conditions: 10 µM unless noted.
For the next experiment, the system named is SF-295 CNS. Conditions: 10 µM unless noted.
In another experiment the test system is HCT-15 colon. To be noted: 10 µM.
A further experiment concerns SNB-19 CNS. Conditions: 10 µM unless noted.
The next experiment relates to SK-MEL-5 melanoma. Conditions: 10 µM unless noted.
In a further experiment the test system is LOX IMVI melanoma. Conditions: 10 µM unless noted.
The subject of a further experiment is EKVX NSCLC. Conditions: 10 µM unless noted.
A further experiment deals with TK-10 renal. To be noted: 10 µM unless noted.
Another experiment has as its system CCRF-CEM leukemia. To be noted: 10 µM unless noted.
The next experiment relates to SR leukemia. Conditions: 10 µM.
The next experiment concerns RPMI-8226 leukemia. To be noted: 10 µM unless noted.
The subject of a further experiment is HOP-92 NSCLC. Conditions: 10 µM unless noted.
The test system of a further experiment is MOLT-4 leukemia. To be noted: 10 µM.
In another experiment the test system is IGROV1 ovarian. Conditions: 10 µM.
The test system of a further experiment is HCC-2998 colon. Conditions: 10 µM unless noted.
The next experiment deals with NCI-H522 lung. Conditions: 10 µM unless noted.

SMILES strings stand for the structures. About 83,000 compounds went through this panel and 20% of them were active in at least one assay; those are over-represented in the sample as a whole.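 Each cell line was grown in a 96-well plate and treated with one concentration of compound for 48 hours. Values below 10 were considered active.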 A number with no mark means an inactive call. Active and inactive are the calls of the source.

Consider `C[C@]12CC[C@@H]3c4ccc(OC(=O)Cc5ccc(N(CCCl)CCCl)cc5)cc4CC[C@H]3[C@@H]1CC[C@@H]2OC(=O)Cc1ccc(N(CCCl)CCCl)cc1`, for which the growth in the experiment with NCI-H226 lung is 92.6%; with NCI-H322M lung it was 100%; in the experiment with HOP-62 NSCLC, 110%; with K-562 leukemia, 106%; in the experiment on SF-295 CNS it was 103%; in the experiment with HCT-15 colon, 113%. The growth in the experiment on SNB-19 CNS was 107%; in the experiment with SK-MEL-5 melanoma, 87%; with LOX IMVI melanoma it was 108%; in the experiment with EKVX NSCLC, 110%; in the experiment on TK-10 renal, 120%; in the experiment on CCRF-CEM leukemia, 136%. The growth with SR leukemia was 106%; in the experiment on RPMI-8226 leukemia, 123%.
For the compound `CC(=O)O[C@H]1CCC2(C)C(=CCC3C2CCC2(C)/C(=N/OC(=O)c4ccc(N(CCCl)CCCl)cc4)CCC32)C1` (some centres not stated), the growth is 101% in the experiment with NCI-H226 lung; -60.8% (active) with HOP-62 NSCLC; 76.1% with HOP-92 NSCLC; 5% (active) in the experiment on K-562 leukemia; 63.5% with SF-295 CNS; 55.2% in the experiment with HCT-15 colon. The growth is 37.7% in the experiment on SNB-19 CNS; 73.2% in the experiment on SK-MEL-5 melanoma; 5.24% (active) in the experiment with LOX IMVI melanoma; 23.1% in the experiment on EKVX NSCLC; 3.85% (active) with MOLT-4 leukemia; -24.9% (active) with SR leukemia. The growth with RPMI-8226 leukemia was 26.6%; with IGROV1 ovarian, 11.6%; in the experiment with HCC-2998 colon, 80.3%.
Regarding `CC12CCC3C(CC=C4CC(O)CCC43C)C1C/C(=C\N1CCOCC1)C2=O` (configuration not stated), the growth in the experiment with NCI-H226 lung was 93.2%; with NCI-H322M lung it was 113%; in the experiment with HOP-92 NSCLC, 91.3%; in the experiment on NCI-H522 lung, 83.3%; with K-562 leukemia, 108%; in the experiment with SF-295 CNS it was 113%. The growth in the experiment on HCT-15 colon is 99.9%; with SNB-19 CNS, 110%; in the experiment with SK-MEL-5 melanoma it was 99.1%; in the experiment with EKVX NSCLC it was 96.1%; in the experiment with TK-10 renal, 96%; in the experiment on CCRF-CEM leukemia, 94.3%. The growth in the experiment on MOLT-4 leukemia is 106%; in the experiment with SR leukemia, 98.4%; in the experiment on RPMI-8226 leukemia, 102%; with IGROV1 ovarian, 119%; with HCC-2998 colon, 114%.
For `CC1CC=CCC12C(=O)NC(=S)NC2=O` (configuration not stated), the growth in the experiment with NCI-H226 lung was 102%; with NCI-H322M lung, 118%; in the experiment with HOP-92 NSCLC, 105%; in the experiment on NCI-H522 lung, 101%; in the experiment with K-562 leukemia it was 94.2%; with SF-295 CNS, 99%. Besides, the growth in the experiment on HCT-15 colon is 103%; with SNB-19 CNS it was 109%; in the experiment on SK-MEL-5 melanoma, 103%; with EKVX NSCLC it was 95.9%; in the experiment with TK-10 renal, 103%; in the experiment on CCRF-CEM leukemia, 82.6%. For the same compound, the growth with MOLT-4 leukemia is 109%; with IGROV1 ovarian, 117%; in the experiment on HCC-2998 colon it was 116%.
In the case of `CCOc1ccc(C(O)CN(C)Cc2ccccc2)cc1Cl` (configuration not stated), the growth was 92.1% in the experiment on NCI-H226 lung; 102% in the experiment with NCI-H322M lung; 75.4% in the experiment on HOP-92 NSCLC; 97.1% in the experiment with NCI-H522 lung; 92.5% in the experiment on K-562 leukemia; 96.1% with SF-295 CNS. Moreover, the growth with HCT-15 colon is 106%; with SNB-19 CNS, 100%; with SK-MEL-5 melanoma, 93.2%; in the experiment on LOX IMVI melanoma, 98.6%; in the experiment with EKVX NSCLC, 95.7%; with TK-10 renal it was 102%. In addition, the growth with CCRF-CEM leukemia is 108%; in the experiment on MOLT-4 leukemia, 96.3%; in the experiment with SR leukemia, 95.7%; in the experiment on RPMI-8226 leukemia, 104%; in the experiment on HCC-2998 colon it was 102%.
As for `C[CH2][Pb]([CH2]C)([CH2]C)[O]C(=O)COC`, the growth in the experiment on NCI-H226 lung is 6.09% (active); with NCI-H322M lung, -11.1% (active); in the experiment on HOP-62 NSCLC, -16.2% (active); in the experiment with K-562 leukemia, 0.215% (active); in the experiment on SF-295 CNS, -58.5% (active); in the experiment with HCT-15 colon, 8.99% (active). The growth in the experiment on SK-MEL-5 melanoma is -74.9% (active); in the experiment with LOX IMVI melanoma it was -20.8% (active); with IGROV1 ovarian, -13% (active).
Turning to `C[CH2][Pb]([CH2]C)([CH2]C)[O]C(=O)COc1ccccc1`, the growth in the experiment on NCI-H226 lung is 23.2%; in the experiment with NCI-H322M lung, 0.448% (active); in the experiment on HOP-62 NSCLC, -9.05% (active); in the experiment on K-562 leukemia it was 4.92% (active); with SF-295 CNS, -62.3% (active); with HCT-15 colon it was 12.4%. The growth with SK-MEL-5 melanoma was -21.4% (active); in the experiment with LOX IMVI melanoma, -35.8% (active); in the experiment on MOLT-4 leukemia, -27.2% (active); in the experiment on IGROV1 ovarian, 2.01% (active); in the experiment on HCC-2998 colon it was -52% (active).
As to `O=C(CF)N(O)c1ccc(/C=C/c2ccccc2)cc1`, the growth with NCI-H226 lung was -22.9% (active); in the experiment on NCI-H322M lung, 71.4%; with NCI-H522 lung it was 60.6%; in the experiment with K-562 leukemia, 45.4%; with SF-295 CNS, 9.04% (active); in the experiment on SNB-19 CNS, 54.3%. Further, the growth was 77.1% in the experiment with SK-MEL-5 melanoma; 39.8% in the experiment on LOX IMVI melanoma; 98.5% in the experiment with EKVX NSCLC; 67.4% in the experiment with TK-10 renal; 13.5% in the experiment with CCRF-CEM leukemia; 34.9% in the experiment on MOLT-4 leukemia. Besides, the growth was 40.8% in the experiment with IGROV1 ovarian and 25.4% in the experiment on HCC-2998 colon.
Turning to `COc1ccc(/C=C(/C(=O)N2CCCC2)c2cc(OC)c(OC)c(OC)c2)cc1N`, the growth is 75.9% in the experiment on NCI-H226 lung; 48.1% with NCI-H322M lung; 46.1% in the experiment on HOP-92 NSCLC; 16.1% in the experiment with K-562 leukemia; 17.5% in the experiment on SF-295 CNS; 29.2% in the experiment with HCT-15 colon. Besides, the growth in the experiment with SNB-19 CNS was 44.4%; in the experiment with SK-MEL-5 melanoma it was 20%; in the experiment on LOX IMVI melanoma, 35.3%; in the experiment on EKVX NSCLC it was 52.8%; with TK-10 renal, 75.3%; in the experiment with CCRF-CEM leukemia it was 19%. For the same compound, the growth with MOLT-4 leukemia is 34.4%; in the experiment with SR leukemia it was 19.5%; in the experiment with RPMI-8226 leukemia it was 31.6%; in the experiment on IGROV1 ovarian it was 51.4%; in the experiment with HCC-2998 colon, 68.5%.
For `CC(C)OC(=S)[S-].[Au+].c1ccc([PH+](c2ccccc2)c2ccccc2)cc1`, the growth with NCI-H322M lung is 99.4%; in the experiment with HOP-62 NSCLC, 76%; in the experiment with HOP-92 NSCLC it was -23% (active); in the experiment on NCI-H522 lung, -63.6% (active); with K-562 leukemia it was 8.05% (active); in the experiment on SF-295 CNS, 91.1%. In addition, the growth in the experiment with HCT-15 colon is -14.2% (active); with SNB-19 CNS, 25.1%; in the experiment on SK-MEL-5 melanoma, 30.2%; in the experiment on LOX IMVI melanoma it was -64.9% (active); in the experiment with EKVX NSCLC, 82.9%; in the experiment with TK-10 renal it was -3.22% (active). In addition, the growth in the experiment with CCRF-CEM leukemia is 10.9%; in the experiment with MOLT-4 leukemia, 10.9%; in the experiment with SR leukemia, 3.82% (active); with RPMI-8226 leukemia, 3.19% (active); in the experiment on IGROV1 ovarian, 2.28% (active); with HCC-2998 colon it was 50.8%.
